Source: PubChem BioAssay AID1792 (The Scripps Research Institute Molecular Screening Center, 2009)
The campaign covered roughly 16,000 compounds. About 130 (0.81%) were called active. No stated cut-off is given here; in the data, active means inhibition above about 75%; inactive means the rest. What follows is part of a selection rich in actives, with near analogues and random picks from the rest.

These compounds were tested against NADPH oxidase 1 (Homo sapiens) (UniProt Q9Y5S8) (assay: inhibitors of human NADPH oxidase 1 (Nox1) (AID 1792)). Conditions: HT29 cells, luminol chemiluminescence ROS; at 6.7 µM; hits give high values.
Sequence of NADPH oxidase 1 (Homo sapiens) (Q9Y5S8 whole entry, looked up): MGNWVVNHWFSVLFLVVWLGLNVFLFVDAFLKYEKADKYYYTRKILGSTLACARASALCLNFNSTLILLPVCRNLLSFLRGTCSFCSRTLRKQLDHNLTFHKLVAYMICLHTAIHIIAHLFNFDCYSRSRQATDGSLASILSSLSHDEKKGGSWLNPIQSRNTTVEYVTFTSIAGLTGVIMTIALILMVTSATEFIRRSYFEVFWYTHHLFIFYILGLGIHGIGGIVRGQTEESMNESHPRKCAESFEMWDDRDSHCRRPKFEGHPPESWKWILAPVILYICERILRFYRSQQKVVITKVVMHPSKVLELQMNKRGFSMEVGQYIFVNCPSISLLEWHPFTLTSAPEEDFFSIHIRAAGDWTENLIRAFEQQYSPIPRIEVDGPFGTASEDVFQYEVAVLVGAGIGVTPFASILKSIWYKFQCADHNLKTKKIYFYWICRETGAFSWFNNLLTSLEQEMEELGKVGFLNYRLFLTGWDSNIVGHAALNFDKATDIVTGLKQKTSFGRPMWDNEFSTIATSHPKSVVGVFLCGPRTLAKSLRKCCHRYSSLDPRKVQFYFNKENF

SMILES | inhibition
CC(C)c1ccc(N2C(=O)/C(=C\c3ccc(-c4ccc([N+](=O)[O-])cc4)o3)SC2=S)cc1 | -23.7% (inactive)
CS/C(=N/S(=O)(=O)c1c(C)noc1C)NNC(=O)Nc1ccc(Cl)cc1 | 20% (inactive)
OC(CNCc1ccc2c(c1)OCO2)COc1ccccc1 (stereo not given) | -16.2% (inactive)
O=C(Nc1ccccc1)N1CCN(Cc2ccccc2)CC1 | -18.5% (inactive)
Cc1nc(-c2ccccn2)n2nnnc2c1Cl | -68.7% (inactive)
O=C1C(Nc2ccccc2)=CC(c2ccc([N+](=O)[O-])cc2)N1c1ccccc1 (stereo not given) | -5.43% (inactive)
CCOC(=O)/C(C#N)=C/N/S(C)=N/N=C/c1ccc(N(C)C)cc1 (stereo not given) | 3.26% (inactive)
O=C(NCc1ccccc1)c1cc2sccc2s1 | -33% (inactive)
COC(=O)c1cccc(CSc2ncccc2C(=O)O)c1 | -48.1% (inactive)
Cc1oc(-c2ccc(Cl)cc2)cc1C(=O)O/N=C(\N)Cc1nc2cccnc2n1C1CC1 | 86.4% (active)
CC(C)CC(NC(=O)OC(C)(C)C)C(=O)OCc1ccc(CC(=O)O)cc1 (stereo not given) | -5% (inactive)
N#CCc1ccc(NC(=O)c2ccccc2C(=O)Nc2ccc(CC#N)cc2)cc1 | -21.7% (inactive)
COC(=O)c1sccc1-c1ccc(/C(C)=N/NC(N)=O)o1 | -53.5% (inactive)
CCCCC#Cc1cncc(C(=O)NNC(=O)Nc2ccc(Cl)cc2)c1 | 11.2% (inactive)
COc1cc(C=C(C#N)C#N)cc(OC(C)=O)c1OC(C)=O | 93.6% (active)
N/C(Cc1ccc(F)cc1F)=N\OC(=O)c1cccc(C(F)(F)F)c1 | -67.4% (inactive)
N/C(=N/OC(=O)NC(=O)c1c(Cl)cccc1Cl)c1ccc(F)cc1F | -11.4% (inactive)
CCOC(=O)c1c[nH]n2c(=O)c3c(nc12)CCC3 | -13% (inactive)
COc1c(/C(N)=N/O)cc(C)c2c1CCC2 | 8.11% (inactive)
Cc1[nH]c2ccccc2c1Sc1ccc(Cl)cc1 | -26.1% (inactive)

SMILES | inhibition
O=S(=O)(Oc1ccc(C2SCCS2)cc1)c1ccc(Br)cc1 | 10.3% (inactive)
CCOC(=O)/C(C#N)=C/c1ccc(-c2nccs2)cc1C(C)(C)C | 8.33% (inactive)
CCOC(=O)NC(=O)/C(=C/NCc1cccs1)C(=O)OCC | -20.5% (inactive)
Cc1c(CC(=O)Oc2ccc([N+](=O)[O-])cc2)sc2ccc(Cl)cc12 | 15.6% (inactive)
O=C(NC(=S)Nc1nc(-c2ccc(Cl)cc2)cs1)C1CC1 | -57.1% (inactive)
N#Cc1cn(-c2cccc(C(F)(F)F)c2)c(=O)n(Cc2ccc(Cl)cc2)c1=O | 11.4% (inactive)
O=[N+]([O-])c1ccc(N2CCOCC2)cc1 | 23.6% (inactive)
Cn1c(=O)c(/C(N)=N/OC(=O)c2ccccc2Cl)cn(-c2ccccc2)c1=O | -28.3% (inactive)
O=C(O)c1ncoc1-c1cccc(Cl)c1 | -52.4% (inactive)
COc1cccc(NC(=S)NNC(=S)NC2CC3CCC2C3)c1 (stereo not given) | 87.8% (active)
CC1(C)CC(=O)c2c(NCc3ccco3)sc(C#N)c2C1 | -14.6% (inactive)
CCOC(=O)c1cc(C)nc(Sc2ccccc2NC(=O)Nc2ccc(Cl)cc2)c1C#N | 34.3% (inactive)
CSc1ccc(Br)cc1 | -59.5% (inactive)
O=S(=O)(Oc1ncccc1C(F)(F)F)c1cccc(F)c1 | -33.3% (inactive)
C=C(C)c1cccc(C(C)(C)NC(=O)CC(C)=O)c1 | -17.3% (inactive)
COc1ccc(/C=N/N2CCC(=O)Nc3ccccc32)c(OC)c1 | -3% (inactive)
CC1=CC(=O)C(CCC2=CC(=O)C(C)=CC2=O)=CC1=O | 87.8% (active)
CS(=O)(=NC(=O)c1cc2ccccc2o1)c1ccc(Cl)cc1 (stereo not given) | 3.12% (inactive)
CSc1sc(C(=O)NC2CC2)c(-c2ccc(Cl)cc2)c1C#N | -9.35% (inactive)
CSc1ccc(C(F)(F)F)cc1NC(=S)Nc1ccccc1 | -18% (inactive)
